The list shows a part of the results. No count for the full screen is at hand.
Target: furin, P09958
Assay: furin cleavage Z-score vs untreated control; higher = more cleavage, active = 3.5 or more, inactive = 1 or less, 8 variable residues between constant flanks
Method in brief: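 Peptides 8 residues long, fused to a cDNA oligonucleotide, were fixed to magnetic beads by the N-terminus and exposed to purified furin. The 0.01 ml reactions contained 50 mM HEPES pH 7.5 with CaCl2 and NaCl at 1:10 enzyme:substrate and ran 7.5, 15 or 30 min. For the cleavage Z-score, log counts of sequenced released DNA were compared with furin-free reactions, lowess-adjusted and scaled by median absolute deviation.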

furin, P09958, sequence (P09958 whole entry): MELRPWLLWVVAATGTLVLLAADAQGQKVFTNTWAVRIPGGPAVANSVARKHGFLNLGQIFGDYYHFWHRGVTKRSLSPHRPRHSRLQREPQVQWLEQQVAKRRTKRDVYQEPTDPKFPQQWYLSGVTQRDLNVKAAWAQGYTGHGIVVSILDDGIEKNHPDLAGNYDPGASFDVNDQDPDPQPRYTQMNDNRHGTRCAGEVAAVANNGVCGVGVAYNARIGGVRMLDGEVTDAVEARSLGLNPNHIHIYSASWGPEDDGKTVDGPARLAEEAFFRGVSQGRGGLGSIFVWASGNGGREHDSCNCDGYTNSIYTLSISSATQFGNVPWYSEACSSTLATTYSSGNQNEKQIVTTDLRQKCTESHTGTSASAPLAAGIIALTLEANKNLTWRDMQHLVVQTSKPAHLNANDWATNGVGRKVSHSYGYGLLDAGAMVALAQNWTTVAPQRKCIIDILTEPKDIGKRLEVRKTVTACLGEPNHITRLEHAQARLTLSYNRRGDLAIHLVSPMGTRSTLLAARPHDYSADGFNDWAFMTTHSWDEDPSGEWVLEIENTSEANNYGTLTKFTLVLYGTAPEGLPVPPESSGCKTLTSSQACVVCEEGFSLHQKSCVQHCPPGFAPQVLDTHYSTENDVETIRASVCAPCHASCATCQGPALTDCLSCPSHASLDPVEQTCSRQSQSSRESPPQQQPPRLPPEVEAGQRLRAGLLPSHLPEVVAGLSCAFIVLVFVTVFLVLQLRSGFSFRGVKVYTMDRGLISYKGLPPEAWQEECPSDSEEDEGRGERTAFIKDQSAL

| Sequence | furin cleavage Z-score (7.5 min) | furin cleavage Z-score (15 min) | furin cleavage Z-score (30 min) |
| --- | --- | --- | --- |
| CAVVCCSMSAAGNASASA [HC2083] | 0.0703 (inactive) | -1.17 (inactive) | -0.85 (inactive) |
| CAGGWVAAQLAGNASASA [HC1067] | -0.864 (inactive) | -1.6 (inactive) | 0.105 (inactive) |
| CAVVVATDALAGNASASA [HC877] | -0.345 (inactive) | -0.967 (inactive) | -0.904 (inactive) |
| CARRKRKVLHAGNASASA [FS-2515] | 1.78 | 1.49 | 4.34 (active) |
| CARCRKSCEHAGNASASA [FS-1997] | -0.455 (inactive) | -0.923 (inactive) | 0.798 (inactive) |
| CARRKRCMRHAGNASASA [FS-2295] | 6.23 (active) | 8.55 (active) | 6.72 (active) |
| CARRKRKKKHAGNASASA [FS-1777] | -0.226 (inactive) | 0.662 (inactive) | 2.03 |
| CARRKRYAIQAGNASASA [FS-3205] | 8.13 (active) | 11.7 (active) | 10.8 (active) |
| CAREIRSEEPAGNASASA [FS-2005] | 0.429 (inactive) | -0.412 (inactive) | -0.762 (inactive) |
| CARRKRYAIQAGNASASA [FU8] | 8.03 (active) | 11.3 (active) | 11.2 (active) |
| CARVQRMAEHAGNASASA [FS-2841] | 2.56 | 3.98 (active) | 4.15 (active) |
| CAEVATSTWVAGNASASA [HC2183] | -1.15 (inactive) | -1.35 (inactive) | -0.393 (inactive) |
| CASTPCSQHLAGNASASA [HC2542] | -0.0132 (inactive) | 0.861 (inactive) | 2.13 |
| CAITLTHPVTAGNASASA [HC978] | -0.565 (inactive) | -1.36 (inactive) | -0.511 (inactive) |
| CACVVTSTWVAGNASASA [HC2160] | -0.122 (inactive) | 1.54 | -0.488 (inactive) |
| CARERKAGCKAGNASASA [DV2] | 0.35 (inactive) | 1.62 | 2.14 |
| CAMEEYSQHLAGNASASA [HC17] | -0.583 (inactive) | 0.186 (inactive) | 0.59 (inactive) |
| CASVLCECYDAGNASASA [HC918] | -0.934 (inactive) | -1.47 (inactive) | -0.91 (inactive) |
| CARKAVTHINAGNASASA [HC1427] | -0.202 (inactive) | -1.07 (inactive) | 0.0109 (inactive) |
| CARKARSYIKAGNASASA [FS-2340] | -0.0545 (inactive) | 0.583 (inactive) | 3.72 (active) |
| CANTLTCYIKAGNASASA [HC1516] | -0.56 (inactive) | -0.15 (inactive) | -0.828 (inactive) |
| CARRKRYISQAGNASASA [FS-1780] | 6.79 (active) | 7.45 (active) | 9.13 (active) |

| Sequence | furin cleavage Z-score (7.5 min) | furin cleavage Z-score (15 min) | furin cleavage Z-score (30 min) |
| --- | --- | --- | --- |
| CARKARMLYQAGNASASA [FS-2685] | 1.39 | 5.49 (active) | 5 (active) |
| CARKARIISQAGNASASA [FS-3157] | 1.75 | -1.95 (inactive) | -0.675 (inactive) |
| CARRKRHSEHAGNASASA [FS-3166] | 10.5 (active) | 10.9 (active) | 8.79 (active) |
| CARRKRKKEVAGNASASA [FS-2296] | 1.16 | -1.15 (inactive) | 1.21 |
| CAKKTPMGFSAGNASASA [HC1476] | -0.403 (inactive) | 1.01 | -1.33 (inactive) |
| CAHEECSQHLAGNASASA [HC1675] | -0.578 (inactive) | 0.64 (inactive) | 1.48 |
| CAVVCQSMSYAGNASASA [HC99] | 0.407 (inactive) | 0.993 (inactive) | 0.767 (inactive) |
| CAHVQRQRREAGNASASA [FS-441] | 12.3 (active) | 12.8 (active) | 9.16 (active) |
| CAYSPGQRVEAGNASASA [HC1468] | -0.672 (inactive) | 1.68 | -1.81 (inactive) |
| CAPCQVPSPEAGNASASA [HC1217] | 0.307 (inactive) | -0.147 (inactive) | 0.789 (inactive) |
| CAPCCRQRREAGNASASA [FS-471] | 10.1 (active) | 8.7 (active) | 8.83 (active) |
| CAGHYVQMVIAGNASASA [HC626] | -0.996 (inactive) | -0.792 (inactive) | 0.151 (inactive) |
| CAEVDTSTWVAGNASASA [HC2191] | -0.604 (inactive) | -1.24 (inactive) | 0.933 (inactive) |
| CAVAHLHAPTAGNASASA [HC773] | -0.671 (inactive) | -1.87 (inactive) | -0.0272 (inactive) |
| CAALSNSLLRAGNASASA [HC1383] | -1.04 (inactive) | 0.165 (inactive) | 0.485 (inactive) |
| CARHKRKQLPAGNASASA [FS-1823] | 1.11 | -0.015 (inactive) | 2.17 |
| CARHKRMCQGAGNASASA [FS-2335] | 1.23 | 0.787 (inactive) | 3.08 |
| CARHKRKVFEAGNASASA [FS-1954] | 0.591 (inactive) | 1.75 | 4.34 (active) |
| CARHKRSLLRAGNASASA [FS-2336] | 3.75 (active) | 5.3 (active) | 6.44 (active) |
| CARHKRETLKAGNASASA [FS-2678] | 8.31 (active) | 10.5 (active) | 9.25 (active) |
| CARNKRKVFSAGNASASA [FS-2159] | 0.528 (inactive) | 1.39 | 3.14 |
| CARHKRRSKFAGNASASA [FS-2938] | 1.38 | 2.52 | 5.2 (active) |
